From PubChem BioAssay
Sampled rows, rich in hits. Any-hit rate of the full collection: about 21%.
TDP1 cell noCPT = qHTS for Inhibitors of human tyrosyl-DNA phosphodiesterase 1 (TDP1): qHTS in cells in absence of CPT; AID 686978, 2013; DT40 Tdp1-/- hTDP1 cells, no CPT, ATP luminescence, 48 h; Potency, µM (doses to about 46.2 µM), for the others: at the top dose activity change, negative = growth inhibition, most hits filed as inhibitors; 420,000 compounds, 15% hits; further: potency means the concentration at half of the fitted maximal effect; nearly all actives have a fitted effect of over 55% in size
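Stably hTDP1-transfected Tdp1-null chicken DT40 cells were treated with library compounds minus camptothecin and grown for at least 48 hr at 37 °C, after which cellular ATP was quantified by luminescence.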
RORgamma inh = ROR gamma (mouse) transcription inhibition. Potency, µM (series often up to 53.6 µM), for inactives: at the highest dose activity change, negative = inhibition, actives largely listed as inhibitors. Drosophila S2 Gal4-RORgamma UAS-luciferase reporter, 20 h. 310,000 compounds, 5.4% hits; further: potency means the concentration at half of the fitted maximal effect; nearly all actives have a fitted effect of over 60% in size
Target sequence (P51450 whole entry, looked up, the tested form may be a part): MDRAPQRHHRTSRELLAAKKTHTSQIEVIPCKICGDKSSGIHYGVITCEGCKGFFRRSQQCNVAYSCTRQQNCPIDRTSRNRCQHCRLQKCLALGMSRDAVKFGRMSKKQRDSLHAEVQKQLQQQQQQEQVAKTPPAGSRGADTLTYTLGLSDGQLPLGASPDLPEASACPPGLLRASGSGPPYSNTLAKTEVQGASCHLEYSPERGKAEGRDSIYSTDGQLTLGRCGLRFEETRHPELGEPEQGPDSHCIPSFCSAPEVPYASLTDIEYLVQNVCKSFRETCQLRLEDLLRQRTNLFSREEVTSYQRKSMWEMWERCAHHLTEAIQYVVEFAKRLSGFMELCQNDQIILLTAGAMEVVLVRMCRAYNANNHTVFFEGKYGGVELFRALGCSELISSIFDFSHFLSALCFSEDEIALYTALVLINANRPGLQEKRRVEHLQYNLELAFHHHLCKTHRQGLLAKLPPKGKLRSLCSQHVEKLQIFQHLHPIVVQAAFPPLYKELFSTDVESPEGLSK
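Using a luciferase readout, inhibitors were identified by reduced reporter activity in Drosophila cells coexpressing a copper-inducible Gal4–ROR gamma fusion and UAS-driven Photinus luciferase, incubated 20 hr after 700 uM copper sulfate.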
ELG1 DNA repair = ELG1-dependent DNA repair inhibition; HEK293T ELG1-luciferase reporter, luminescence, 16 h; DNA damage induced by 5-fluorouridine; Potency, µM (titrated, usually from 46.1 µM), without a hit: at the top dose activity change, negative = inhibition, most hits filed as inhibitors; 330,000 compounds, 2.3% hits; AID 504467; further: potency means the concentration at half of the fitted maximal effect; nearly all actives have a fitted effect of over 55% in size
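In this reporter screen, reduction of luminescence relative to DMSO vehicle indicated activity. Compounds and 5-fluorouridine were added together to 2,000 cells per well, incubated for 16 hr at 37 °C, then developed with ONE-Glo.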
Gal4-VP16 FLuc = Gal4-VP16 reporter inhibition counter-screen; Drosophila S2 Gal4-VP16 UAS-luciferase, luminescence, 20 h; Potency, µM (titrated, usually from 53.6 µM), inactives show at the top dose activity, negative = inhibition, most hits filed as inhibitors; 310,000 compounds, 3.5% hits; AID 2546;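 further: Gal4-VP16 expression switched on by copper sulfate through the metallothionein promoter; potency means the concentration at half of the fitted maximal effect; nearly all actives have a fitted effect of over 50% in size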
TDP1 cell CPT = DT40-hTDP1 cell growth loss with CPT | chicken DT40 Tdp1-/-;hTDP1 cells + 20 nM CPT, ATP luminescence, 48 h | Potency, µM (doses to about 46.2 µM), for inactives: at the highest dose activity change, negative = growth inhibition, usual class: inhibitors | 420,000 compounds, 12% hits; further: potency means the concentration at half of the fitted maximal effect; nearly all actives have a fitted effect of over 55% in size
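Cell growth measured by CellTiter-Glo luminescence after a minimum 48 h, 37 C compound exposure with 20 nM CPT in Tdp1-knockout DT40 cells stably expressing hTDP1, seeded 400/well; qHTS titration format.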
IL1B secr inh = inhibitors of inflammasome signaling (IL-1 beta secretion); THP-1 LPS/ATP IL-1B secretion, AlphaLISA, 16 h; active compounds read low; activity change, % at 57.5 µM; 360,000 compounds, 4.7% hits; in the data active means activity change below about -50%; inconclusive means mostly about -30% to -49%
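THP-1 cells pretreated 1 hr with compounds (up to 57.5 uM final), then stimulated with LPS (250 ng/mL final) plus ATP (1.25 mM final); secreted IL-1B measured by AlphaLISA after 16 hr, decreased signal indicating inhibition.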
Starred values were filed as active, the others as inactive; ? = inconclusive; · = no result shown; [ ] = dose if it differs, or a comment. Unless noted, the call rests on the fitted dose curve; in most records, active means well fitted curve in the direction sought with a large enough effect; inconclusive means small, poorly fitted or top-dose-only effect, or another doubt; inactive means no such curve, though single readings can be large; an effect the other way counts as inactive or inconclusive. On the % scale 0 is the no-effect control and ±100 the full control effect.

SMILES | TDP1 cell noCPT | RORgamma inh | ELG1 DNA repair | Gal4-VP16 FLuc | TDP1 cell CPT | IL1B secr inh
CC(=O)NCCNC(=O)C1(C)Cc2c(-c3ccccc3)ccnc2O1 (stereo unspecified) | -12.7% | · | · | · | -15.5% | 8.0
CC(=O)Oc1ccc(OC(C)=O)c(SCCCCCCl)c1 | 2.91µM* | ? | ? | -6.1%[10 µM] | 2.06µM* | -62.9*
CC(=O)c1ccc(N2CCN(C(=O)c3ccccc3SCC(=O)NCc3ccco3)CC2)c(F)c1 | ? | · | · | · | ? | 1.4
CCc1nc2c(OCc3ccc4c(c3)OCO4)cccn2c1N(C=O)Cc1ccc(OC)cc1 | ? | · | · | · | ? | -5.5
Fc1ccc(Cn2cc(C(=S)N3CCOCC3)c3ccccc32)cc1 | ? | 8.91µM* | 0.0% | ? | ? | 2.1
O=C(CCN1C(=O)/C(=C/c2ccccc2F)SC1=S)N[C@@H](CO)Cc1ccccc1 | 16.4µM* | -35.2% | ? | -14.3% | ? | -99.3*
CCOC(=O)c1cnc2ccc(OC)cc2c1NCCc1ccc(OC)c(OC)c1 | 7.31µM* | -3.4% | 20.6µM* | -7.6% | 6.51µM* | -90.1*
COc1ccc(S(=O)(=O)N2CCCCC2)cc1NC(=O)c1c(F)cccc1Cl | 16.4µM* | · | -4.9% | · | ? | -22.0
O=C1[C@H]2[C@H]3[C@H](O)[C@H](O)C/C(=N/OCc4ccccc4)[C@@H]3CC[C@@H]2C(=O)N1c1cccc(Oc2ccccc2)c1 | · | -7.8%[10 µM] | · | -10.5%[10 µM] | · | ·
CCc1nc2c(OCc3ccc(OC(F)F)cc3)cccn2c1N(C)C(=O)c1cccs1 | 16.4µM* | · | · | · | 20.6µM* | -13.6
CN(c1ccccc1)c1nc(-n2ccnc2)nc(-n2ccnc2)n1 | -22.6% | -11.7% | -24.7% | -4.0% | -15.7% | 16.0
CCOC(=O)c1ccccc1NC(=O)Cn1nnc2sc3c(c2c1=O)CCCC3 | 1.1% | · | · | · | -15.1% | ·
O=c1c2c3c(sc2n(CCN2CCOCC2)c(=O)n1Cc1ccco1)CCCCC3 | 10.3µM* | 26.7% | 0.0% | -16.1% | 8.2µM* | ?
COc1ccc2[nH]c(=O)c(CN(Cc3nnnn3Cc3ccco3)C3CCCCC3)cc2c1 | 16.4µM* | -3.0% | ? | 3.3% | ? | -11.1
Cc1ccc2c(c1)N(CCCC(=O)NCC1COc3ccccc3O1)C(=O)CO2 (stereo unspecified) | -24.7% | ? | 7.0% | -13.7% | -24.7% | -10.0
CCCCCC(=O)NC(=S)NC1C2CC3CC(C2)CC1C3 (stereo unspecified) | ? | 2.24µM* | 13.4% | 7.94µM* | ? | 76.9
COc1c(Br)cc(Br)cc1/C=C1/C(=O)N=C(N)N1C | -17.6% | 1.2% | -2.0% | 3.4% | -1.7% | -53.6*
O=[N+]([O-])c1ccccc1-c1ccc(CN2CCN(c3ccccc3)CC2)o1 | -4.1% | -5.0% | -9.0% | 2.3% | -1.9% | 8.1
COc1ccc(C(CCNCc2ccc(F)cc2)c2ccc(F)cc2)cc1 (stereo unspecified) | ? | ? | -1.2% | ? | ? | -28.4
COc1ccc2c3n(nc2c1)CCN=C3c1ccc(C)cc1 | ? | · | 11.9% | · | 16.4µM* | 5.1
COc1ccc(CN2CCC(CO)(CCOc3ccccc3)CC2)cc1C | ? | -25.3% | 7.4% | -5.7% | ? | -72.1*
CCOC(=O)c1[nH]c2ccc(F)cc2c1NC(=O)CCN1CCOCC1 | 12.5% | 26.8% | ? | 6.9% | 4.3% | 7.3
CC(=O)Nc1ccc(/C=N/Nc2nncc3ccccc23)cc1 | ? | -18.5% | ? | -17.0% | ? | ?
S=C(NCCc1ccccn1)Nc1ccc(Cl)cc1Cl | ? | 5.01µM* | -2.9% | ? | -16.8% | -12.9
COC(=O)[C@@H]1CCCN1C(=O)c1c(OC)cc(=O)n2c1CCN(Cc1ccc(C)o1)CC2 | -13.5% | · | · | · | 4.5% | ·
SMILES | TDP1 cell noCPT | RORgamma inh | ELG1 DNA repair | Gal4-VP16 FLuc | TDP1 cell CPT | IL1B secr inh
COc1ccc(CNC(C)(C)C)cc1Cl | -6.1% | 8.9% | -4.6% | -6.9% | 5.2% | -8.4
C=CCN1C(=O)/C(=C/c2ccc(O)c(OC)c2)S/C1=N/c1nccs1 | ? | 13.0% | 23.1µM* | -10.3% | -20.0% | -23.9
NC(=O)c1ccccc1NC(=O)COC(=O)C1(c2ccccc2)CC1 | -17.8% | · | 11.5% | · | -14.9% | -3.6
CCOC(=O)[C@]12CCCC=C1N(Cc1ccc(Cl)cc1Cl)C(=O)[C@H](CC(=O)NCCCN1CCCC1=O)C2 | ? | · | · | · | ? | -17.0
O=C(C1=C(c2ccccc2)C(=O)c2ccccc2C1=O)c1ccccc1 | 2.91µM* | 11.2µM* | 6.51µM* | 11.2µM* | 2.06µM* | -103.8*
Cc1cc(C)nc(-n2nc(C)cc2NC(=O)C(C)C)n1 | -1.4% | 5.01µM* | 22.8% | 25.4% | 1.3% | 2.0
Cc1ccc(S(=O)(=O)NC(=O)C2(C)CCN2C(=O)c2cccc(F)c2)nc1 (stereo unspecified) | 1.3% | · | · | · | 1.2% | -18.4
c1ccc(C2CSc3ccccc3N2)cc1 (stereo unspecified) | ? | -10.7% | ? | -2.8% | -24.2% | 25.8
Cc1ccc(NC(=O)CCN2C(=O)NC3(CCCC3)C2=O)c(C)c1 | 3.26µM* | · | 1.1% | · | -1.7% | -13.5
CC1(Oc2ccc3ccccc3c2)CCN(Cc2cccn2-c2nccs2)C1 (stereo unspecified) | 23.1µM* | · | · | · | 29.1µM* | -18.1
CC1CN(C(=O)c2cc(S(=O)(=O)N3CCCCC3)ccc2Cl)CC(C)O1 (stereo unspecified) | 11.6µM* | · | 6.3% | · | 16.4µM* | 33.3
O=C(/C=C/c1cccc(Br)c1)NC1CCN(Cc2ccccc2)CC1 | 23.1µM* | 0.0% | -19.6% | -4.8% | ? | -78.1*
Cc1c(CCNC(=O)c2ccc(C(C)(C)C)cc2)sc2nc(-c3ccc(F)cc3)nn12 | 13µM* | · | · | · | 14.6µM* | ·
CCOC(=O)c1cnc2ccc(OCC)cc2c1N1CCN(c2ccccc2F)CC1 | 11.6µM* | · | · | · | 16.4µM* | ·
CCOC(=O)N/C(N)=N/c1nc2ccccc2s1 | -29.4% | ? | ? | 28.2µM* | ? | 50.3
Cc1cccc(NC(=O)c2nc(S(C)(=O)=O)ncc2Cl)c1 | 0.92µM* | · | · | · | 0.651µM* | ·
CCc1nc2ccc(C(=O)NCC3CCCCC3)cn2c1N(C)C(=O)c1cccc(OC)c1 | ? | · | · | · | ? | -0.4
COc1ccc(S(=O)(=O)N2CCCN(CC(=O)Nc3ccccc3F)CC2)cc1 | ? | -4.1% | -9.3% | 4.2% | -27.9% | -3.9
CCOC(=O)C(=Cc1ccc(-n2ccnc2)cc1)C(=O)OCC | 20.6µM* | ? | ? | ? | 23.1µM* | -93.2*
